Experimental data from PubChem BioAssay (NCI).
This is part of a sample that, as a whole, favours compounds with a hit. Of some 83,000 tested, about 20% had one in any assay.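 Percent growth is the endpoint: 0 to 100 indicates growth inhibition (40 means 60% inhibition), 0 means no net growth, and negative values indicate cell death.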 A number with no mark means an inactive call. Activity calls are given as the source filed them. The calls were made as follows: active = growth percent below 10; inactive = the rest.

Key:
Experiment in all cases: NCI-60 one-dose screen, 48 h (100 = growth as untreated, 0 = no growth, -100 = all killed)
Details in all cases: 10 µM unless noted
NCI-H23 lung = test system: NCI-H23 lung
NCI-H226 lung = test system: NCI-H226 lung
NCI-H322M lung = test system: NCI-H322M lung
HOP-62 NSCLC = test system: HOP-62 NSCLC
NCI-H460 lung = test system: NCI-H460 lung
HOP-92 NSCLC = test system: HOP-92 NSCLC
A549/ATCC NSCLC = test system: A549/ATCC NSCLC
786-0 renal = test system: 786-0 renal
COLO 205 colon = test system: COLO 205 colon

Compound | growth (NCI-H23 lung) | growth (NCI-H226 lung) | growth (NCI-H322M lung) | growth (HOP-62 NSCLC) | growth (NCI-H460 lung) | growth (HOP-92 NSCLC) | growth (A549/ATCC NSCLC) | growth (786-0 renal) | growth (COLO 205 colon)
C[C@H](C(=O)N[C@@H](Cc1ccc(-c2ccccc2)cc1)C(=O)NC1CC(C)(C)N(C)C(C)(C)C1)c1ccc(-c2ccccc2)c(F)c1 | -71% (active) | -49.1% (active) | -62.3% (active) | -73.5% (active) | -75.8% (active) | -75.5% (active) | -79.1% (active) | -91.3% (active) | -69.6% (active)
COc1ccc(N2CCN(CC(=O)N3CCN(c4nnc(-c5ccccc5)c(-c5ccccc5)n4)CC3)CC2)cc1 | 46.8% | 46.2% | 78.2% | 64.7% | 42.5% | 39% | 14.8% | 27% | 47.9%
CC(NNC(=S)N1CCCCCC1)c1ccc2ccccc2n1 (stereo unspecified) | 60.9% | 45.3% | 27.2% | 42.7% | 12.5% | 65.7% | 13.9% | 40% | 20.1%
O=C(CC1Sc2ccccc2NC1=O)NNc1cccc(Cl)c1Cl (stereo unspecified) | 77% | 73.9% | 73.5% | 84.6% | 66.2% | 24.4% | 92.3% | 95.3% | 82.2%
COc1cc(NC(=O)NCc2ccco2)ccc1-c1ccc(NC(=O)NCc2ccco2)cc1OC | 49.4% | 14.1% | 49.5% | 33.8% | 35.8% | 23% | 34.6% | 40.1% | 64.9%
Cc1cc(C)c2c(N)c3cccc(C)c3nc2n1 | -28.6% (active) | -10.6% (active) | 0.65% (active) | -28.4% (active) | -1.3% (active) | -12.9% (active) | -40.9% (active) | -3.97% (active) | -18.2% (active)
CNCCCn1c2c(c3ccc(F)cc3c1=O)C(=O)c1cc(OC)cnc1-2 | -41.5% (active) | -61.2% (active) | -1.98% (active) | -30% (active) | -37.6% (active) | -12.4% (active) | -71.2% (active) | -38.3% (active) | -33.1% (active)
CC(C)Cn1cnc2c(NCn3nc(-c4cc(Cl)cc(Cl)c4Cl)n(/N=C/c4ccc(Cl)cc4)c3=S)nc3ccccc3c21 | 80.9% | 73.4% | 81.6% | 79.4% | 99.1% | 45% | 77.9% | 90.7% | 94.6%
Cc1ccc(-c2c3c(N)c4c(nc3nc3c2c(C)nn3-c2ccccc2)CCC4)cc1 | 66.8% | 92.6% | 89.1% | 95.7% | 5% (active) | 77.9% | 32.9% | 28% | -74.4% (active)
N/C(=N\c1nc2ccccc2s1)NC(=O)Nc1ccccc1Cl | 34.9% | 35.3% | 45% | 28.6% | 12.7% | 139% | 21.6% | 36.6% | -44.4% (active)
CCc1nn2c(-c3ccc(Cl)cc3C)c(-c3cc(OC)c(OC)c(OC)c3)nc2s1 | 88.9% | 87% | 69.7% | 84.7% | 84.8% | 58.1% | 82.7% | 72.9% | 81.2%
CCCCCCCCCCCCCCCCCC1=NC(C)(CO)CO1 (stereo unspecified) | 98.2% | 91.1% | 90.4% | 95.9% | 103% | 79.8% | 89.6% | 92.3% | 101%
O=C(Nc1ccc(Cl)cc1)Nc1nc2ccc(OC(F)(F)F)cc2o1 | 68.6% | 107% | 113% | 114% | 81.8% | 71.9% | 75.1% | 105% | 118%
Cc1ccc2nc3c(n2c1)C(=O)C(=O)c1ccccc1-3 | -12.4% (active) | -44.1% (active) | -80.7% (active) | -74.9% (active) | -71.1% (active) | -77.2% (active) | -77.3% (active) | -81% (active) | -69.2% (active)
Oc1c(Cl)cc(Oc2cc(Cl)c(O)c(CN3CCOCC3)c2)cc1CN1CCOCC1 | 99.6% | 92.7% | 96% | 81.2% | 93.4% | 79% | 78.7% | 105% | 105%
Nc1nc2c(c(=O)[nH]1)C1(C(=O)Nc3ccccc31)c1c(nc(N)[nH]c1=O)N2 | 106% | 91.5% | 98.1% | 101% | 104% | 96.2% | 112% | 108% | 102%
OC(c1cc(-c2cccc(Cl)c2)nc2ccccc12)C1CCCCN1 (stereo unspecified) | 3.63% (active) | 31.2% | -12.3% (active) | -67.3% (active) | -47% (active) | -17.6% (active) | -90.4% (active) | -82.6% (active) | -85.7% (active)
COC(=O)[C@H](Cc1cn(C)cn1)NC(=O)[C@H](Cc1ccccc1)NC(=O)Nc1cc(C(F)(F)F)cc(C(F)(F)F)c1 | -83.3% [100 µM] (active) | -50.9% [100 µM] (active) | -94.2% [100 µM] (active) | -97.4% [100 µM] (active) | -50% [100 µM] (active) | -97.3% [100 µM] (active) | -85.6% [100 µM] (active) | -91.4% [100 µM] (active) | -82.1% [100 µM] (active)
C(=C1c2ccccc2-c2ccccc21)c1ccccn1 | 79.9% | 99.6% | 89.1% | 71.7% | 83.8% | 73.4% | 63.7% | 87.2% | 84.9%
CCCCCN1C(=O)CCC1=O | 110% | 101% | 110% | 92.9% | 120% | 79.3% | 99% | 111% | 99.4%
Cc1ccc2nc(SCC(=O)Nc3ccc(-c4nc5ccccc5s4)c(Cl)c3)[nH]c2c1 | 109% | 98.7% | 101% | 114% | 116% | 98% | 98.3% | 98.1% | 107%
COc1ccc(OC)c(CCn2cncc2-c2c[nH]c3cc(Br)ccc23)c1 | 30.1% | 41.5% | 87.1% | 38% | 36.7% | 20.6% | 31.2% | 59.5% | 7.59% (active)
O=C1NCCc2c1noc2-c1ccccc1 | 99.5% | 104% | 101% | 94.9% | 107% | 104% | 79.7% | 96.5% | 103%
[N-]=[N+]=NCc1cccc(/C(O)=C/C(=O)C(=O)O)c1 | 85.4% | 86.1% | 93.8% | 94.5% | 104% | 92.7% | 93.6% | 97.3% | 99.6%
O=C(Nc1nc2ccc(OC(F)(F)F)cc2s1)c1ccc(F)cc1 | -34.7% (active) | 20.6% | 30% | 26.1% | -13.1% (active) | -14% (active) | 14.5% | 16.2% | -17.4% (active)
Cc1[nH]c(=O)[nH]c(=O)c1CCSSCCc1c(C)[nH]c(=O)[nH]c1=O | 107% | 102% | 89.9% | 97.2% | 108% | 116% | 103% | 103% | 107%
COC(=O)[C@H](Cc1cnc[nH]1)NC(=O)[C@@H](NC(=O)Nc1cc(C(F)(F)F)cc(C(F)(F)F)c1)C(C)C | -70.6% [100 µM] (active) | -44.1% [100 µM] (active) | -94.9% [100 µM] (active) | -92.5% [100 µM] (active) | -42.5% [100 µM] (active) | -96.7% [100 µM] (active) | -70.8% [100 µM] (active) | -90.7% [100 µM] (active) | -82.6% [100 µM] (active)
Cc1ccc2c(c1)C(=O)/C(=C\Nc1ccc(C(N)=O)cc1)C(O)O2 (stereo unspecified) | 114% | 154% | 95.8% | 88.3% | 111% | -17.9% (active) | 114% | 110% | 108%
COc1cc(/C=C/C(=O)C(C(=O)/C=C/c2ccc(OC(=O)CCNC34CC5CC(CC(C5)C3)C4)c(OC)c2)C(=O)CCNC23CC4CC(CC(C4)C2)C3)ccc1OC(=O)CCNC12CC3CC(CC(C3)C1)C2 (stereo unspecified) | 32.2% | 31.4% | 51.6% | 29.8% | 7.93% (active) | 44.6% | 29.1% | -53.3% (active) | 17.7%
